This passage reports cytotoxicity results from PubChem BioAssay AID430 (Sanford-Burnham Center for Chemical Genomics, 2006).

Among all 63,000 compounds or so, about 1,100 (1.7%) were called active. Shown is part of a subset that was picked to be rich in actives. Entries with a potency or affinity are not part of this list. A number with no mark means an inactive call. Rule as the data show it: active = cytotoxicity above about 50%; inactive = the rest.

The nature of the assay: cytotoxicity in HPDE-C7 cells, cell-based, fluorescence, HTS (AID 430).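 Also: cells exposed to compound for 48 hours before viability readout; 0% = vehicle and 100% = reference cytotoxic drug.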 The settings on record: HPDE-C7 pancreatic duct cells viability, at 10 µM, hits give high values.
With `Cc1ccc2[nH]c(=O)c(CN(CCN3CCOCC3)C(=O)Nc3ccc(F)cc3)cc2c1`, the cytotoxicity is 1.9%.

For `COc1ccc(Cl)cc1NC(=O)C1CCCN(S(=O)(=O)c2cccc3nonc23)C1` (stereo not drawn), the cytotoxicity was -12.6%.

In the case of `COc1cc(C2CC(=O)c3cnc(N4CCN(Cc5ccccc5)CC4)nc3C2)cc(OC)c1OC` (stereo not drawn), the cytotoxicity was 46%.

For the compound `COc1ccc(N(C)C(=O)Nc2ccc3c(c2)nnn3C)cc1`, the cytotoxicity was -17.6%.

For `C=CCNC(=O)CCCCC(=O)NCC=C`, the cytotoxicity was -16.1%.

As for `OCCNCC(O)Cn1ccc2ccccc21` (stereo not drawn), the cytotoxicity is -15.1%.

Take `COc1cccc(C2=CC(c3cccc(OC)c3OC(F)F)n3nnnc3N2)c1` (stereo not drawn): the cytotoxicity is -21.2%.

Consider `CCOC(=O)c1c(C)oc2c1c(/C=N/c1ccccn1)c(O)c1ccccc12`, for which the cytotoxicity was 1.4%.

Regarding `CCOC(=O)CSc1nnc(-c2ccc(S(=O)(=O)N3CCC(C)CC3)cc2)o1`, the cytotoxicity is 2%.

For `COc1ccc(CCNc2nnc(Sc3nnnn3-c3ccccc3)s2)cc1OC`, the cytotoxicity is 53.9% (active).

In the case of `CCCCN(C)S(=O)(=O)c1ccc(C(=O)Nc2nnc(CSC)o2)cc1`, the cytotoxicity was 11.6%.

On to `COc1cccc(-c2nnc(NC(=O)c3ccc(S(=O)(=O)N4CCOCC4)cc3)o2)c1`, for which the cytotoxicity was 13.7%.

Turning to `COc1cccc(-c2cc(C(F)(F)F)nc(N3CCN(c4ccccc4)CC3)n2)c1`, the cytotoxicity is 72.4% (active).

For the compound `C=C(C)CSc1nnc(-c2ccccc2)n1N`, the cytotoxicity is -23.4%.

For the compound `CCc1[nH]nc2c1C(c1cccnc1)C(C#N)=C(N)O2` (stereo not drawn), the cytotoxicity was 4.9%.

In the case of `COCCNC(=O)C1CC(c2cccc(OC)c2)=NO1` (stereo not drawn), the cytotoxicity was -6.9%.

With `COC(=O)c1sc(NC(=O)CSc2nnc(C(C)C)n2C)nc1C`, the cytotoxicity is -8.2%.

For the compound `Cn1nnnc1Sc1ncnc2scc(-c3ccccc3)c12`, the cytotoxicity is 2.6%.

As for `Cc1csc(NC(=O)C2CCC(C)(C(=O)O)C2(C)C)n1` (stereo not drawn), the cytotoxicity was -12.1%.

Regarding `CCC(C)(C)n1nnnc1C(c1ccccc1F)N1CCC(C(N)=O)CC1` (stereo not drawn), the cytotoxicity is 56.3% (active).

Regarding `CC1(N2CCOCC2)CC2(O)C(=[N+]1[O-])CCc1nonc12` (stereo not drawn), the cytotoxicity was 12.8%.

In the case of `COC(=O)CCC(=O)Oc1ccc(OC(=O)CCC(=O)OC)cc1`, the cytotoxicity is 31.7%.

As to `Cc1ccc(SCc2[nH]nc3c2C(c2ccc(C)o2)C(C#N)=C(N)O3)cc1` (stereo not drawn), the cytotoxicity was 44.5%.

For `O=C(C1=C(O)C(=O)N(CCN2CCOCC2)C1c1cccs1)c1cc2ccccc2o1` (stereo not drawn), the cytotoxicity was -34.2%.

As to `O=C(COC(=O)c1n[nH]c2ccccc12)NC(=O)NCc1ccco1`, the cytotoxicity was -1.6%.

Consider `O=C(O)CCC(=O)Nc1ccccc1C(=O)NC1CCCCC1`, for which the cytotoxicity was -16.8%.

For the compound `CCSc1nnc(NC(=O)NC(CC)(C(F)(F)F)C(F)(F)F)s1`, the cytotoxicity was 14.7%.

In the case of `COC(=O)c1ccccc1NC(=O)c1cc2sccc2n1C`, the cytotoxicity is 3.3%.

With `COc1ccc(F)cc1CN1CCN(c2cc(C)nc3c4c(C)cc(C)nc4nn23)CC1`, the cytotoxicity was 9.9%.

In the case of `COc1ccc(-c2nc(SCC(=O)NCc3ccco3)c(-c3ccccc3)[nH]2)cc1OC`, the cytotoxicity is -5.2%.

Turning to `Cc1cc(C)n(-c2nnc3n2N=C(c2ccccc2)CS3)n1`, the cytotoxicity was -0.3%.

On to `CN1CCN(CC#CC2(O)CCCCC2)CC1`, for which the cytotoxicity is -31.9%.

For `COc1cc(S(=O)(=O)N2CCC(N3CCCCC3)CC2)ccc1-n1cnnn1`, the cytotoxicity is 9.2%.

Turning to `O=C(c1ccc(S(=O)(=O)N2CCOCC2)cc1)N1CCc2ccccc2C1`, the cytotoxicity is -7.6%.

Consider `C1CCN(c2nc(N3CCCC3)nc(N3CCNCC3)n2)C1`, for which the cytotoxicity is 2.6%.

As for `Cc1ccc(O)c(Sc2cc(C)ccc2O)c1`, the cytotoxicity was 52.6% (active).

Consider `CCOc1cc(C(=O)Nc2nnc(C)s2)cc(OCC)c1OCC`, for which the cytotoxicity was -7.4%.

In the case of `Cc1c(C(=O)OC(C)C)[nH]c2c1C(=O)CC(C)(C)C2`, the cytotoxicity was -0.2%.

With `CC(=O)c1cc2c(cc1NC(=O)c1cnc(C)cn1)OCO2`, the cytotoxicity was 13.3%.

For the compound `CCN(CC)c1ccc2c(c1)OC(N)=C(C#N)C2c1cccnc1` (stereo not drawn), the cytotoxicity was 64.4% (active).

With `Cc1cccc2cc(C#N)c(SCC(=O)N3CCC(C)CC3)nc12`, the cytotoxicity is 8.5%.

With `CC(C)N1CC(C(=O)Nc2nc3ccccc3s2)CC1=O` (stereo not drawn), the cytotoxicity was -0.4%.

`CC1(C)Cc2c(C#N)c(SCC(=O)c3ccccc3)nc(N3CCOCC3)c2CO1`: the cytotoxicity is -5.6%.

With `CSc1nc2ccc(S(=O)(=O)NC3CCCCC3)cc2s1`, the cytotoxicity was 6.9%.

As to `CCOc1ccccc1NC(=O)Cn1nnc(C(=O)Nc2ccccc2Cl)c1N`, the cytotoxicity was 8.3%.

On to `O=C(NCC(=O)N(Cc1ccc(F)cc1)C(C(=O)NC1CCCC1)c1ccco1)c1ccco1` (stereo not drawn), for which the cytotoxicity was -8.4%.

Turning to `Cc1ccc(CCNC(=O)c2coc3nc4ccccc4nc23)cc1`, the cytotoxicity is 27.6%.

As to `COc1ccc(CN/C=C2\CCCCC2=O)cc1`, the cytotoxicity is 5.7%.

`COC(=O)Cc1cc(=O)[nH]c(Nc2nc3ccccc3o2)n1`: the cytotoxicity is 7.2%.

Take `CC1CCN(S(=O)(=O)c2ccc(NC(=O)Cn3nnc(-c4ccccc4)n3)cc2)CC1`: the cytotoxicity is 3.7%.

With `CCOc1ccc(N2C(=O)c3ccc(C(=O)OCc4c(C)noc4C)cc3C2=O)cc1`, the cytotoxicity was -3.6%.

Take `Cc1ccc(C(C(=O)NC2CCCCC2)N(Cc2cccnc2)C(=O)C2COc3ccccc3O2)o1` (stereo not drawn): the cytotoxicity is -11.7%.

As for `O=C(CSc1nc2ccccc2s1)NC(=O)NCc1ccco1`, the cytotoxicity was 82.9% (active).

Consider `O=C(Nc1ccc(N2CCN(C(=O)c3ccccc3)CC2)c(Cl)c1)c1ccco1`, for which the cytotoxicity was -7.6%.

For `CCN1CCN(c2ncc(C(=O)N3CCCc4ccccc43)c3ccccc23)CC1`, the cytotoxicity was -18.1%.

`O=C(c1cc(-c2cccs2)on1)N1CCN(c2ccccc2)CC1`: the cytotoxicity was 51.3% (active).

As to `O=C(Nc1ccc(-c2noc(-c3cccs3)n2)cc1)c1cccnc1`, the cytotoxicity is 53.2% (active).

Consider `Cc1ccccc1-n1c(C)nnc1SCC(=O)N1CC(=O)Nc2ccccc21`, for which the cytotoxicity was 4.2%.

On to `CC1CCCCN1S(=O)(=O)c1coc(C(N)=O)c1` (stereo not drawn), for which the cytotoxicity is -2.9%.

With `CC(=O)N1CCN(S(=O)(=O)c2ccc(C)cc2)C1C(C)C` (stereo not drawn), the cytotoxicity was 11%.

As to `O=C(Nc1cc(C(F)(F)F)ccc1N1CCOCC1)c1cccnc1`, the cytotoxicity was 4.3%.

As to `CCOc1ccc(C2CC(=O)NC(SCC(=O)OC)=C2C#N)cc1` (stereo not drawn), the cytotoxicity was 5.6%.

`CC(C)(C)c1ccc(-c2nc(C#N)c(NCc3ccncc3)o2)cc1`: the cytotoxicity was 54.6% (active).

Consider `COc1ccccc1NC(=O)c1cc(Sc2nncn2C)nc2ccccc12`, for which the cytotoxicity was 4.7%.

In the case of `CCOC(=O)c1ccc(OCC(=O)c2ccc(O)cc2O)cc1`, the cytotoxicity is -2.2%.

Consider `Cc1ccc(-n2ncc(C#N)c2/N=C/N(C)C)cc1`, for which the cytotoxicity was 8.6%.

Consider `Cc1ccc2c(c1)c1c(n2CC(O)Cn2c(C)nc3ccccc32)/C(=N\O)CCC1` (stereo not drawn), for which the cytotoxicity is 113% (active).

As for `CC(C)N=c1cc2n(-c3ccc(Cl)cc3)c3ccccc3nc-2cc1Nc1ccc(Cl)cc1`, the cytotoxicity is 83.5% (active).

In the case of `Cc1ccc(N(CC(=O)NC2CCCCCC2)S(=O)(=O)c2c(C)nn(C)c2C)cc1`, the cytotoxicity is 3.4%.

Regarding `Cc1cc(NC(=O)CSc2nnc3c(C)cc4cc(C)c(C)cc4n23)no1`, the cytotoxicity is 6.8%.

As for `COc1ccc2c(c1)C1(Nc3ccccc3C(=O)N1c1ccccc1)C(=O)N2` (stereo not drawn), the cytotoxicity is -14.8%.

In the case of `N#CC1=C(N)Oc2nc(-c3ccccc3)[nH]c2C1c1cccnc1` (stereo not drawn), the cytotoxicity was 3.4%.

Regarding `O=C(c1ccc(Cn2cc(Cl)cn2)cc1)N1CCN(c2ccccc2)CC1`, the cytotoxicity was 12.3%.

As to `O=C1C2C3C=CC(C3)C2C(=O)N1c1n[nH]c(CCc2ccccc2)n1` (stereo not drawn), the cytotoxicity was 0.1%.

For the compound `CCOc1ccc2c(c1)N(C(=O)CN1C(=O)CCC1=O)C(C)(C)C=C2C`, the cytotoxicity is -6.5%.

Regarding `Cc1ccccc1-c1noc(-c2cccs2)n1`, the cytotoxicity was -7.3%.

As to `COc1ccc(C(C)=O)cc1COC(=O)c1cc(C)oc1C`, the cytotoxicity was 2.5%.

As to `COc1ccc(C2C(C(=O)NCCN3CCOCC3)c3ccccc3C(=O)N2C)cc1OC` (stereo not drawn), the cytotoxicity was -4.3%.

On to `CCCCc1ccc(-c2ccc(C)cc2O)nc1`, for which the cytotoxicity was -28.6%.

Take `Cc1cc(NC(=O)COC(=O)CSCc2ccc(Cl)c(Cl)c2)no1`: the cytotoxicity was -5.6%.

`O=C(Nc1ccc(F)cc1)C1CCCN(S(=O)(=O)c2cccc3cccnc23)C1` (stereo not drawn): the cytotoxicity is -10.4%.

As for `CC(=O)Nc1ccc(S(=O)(=O)NCC(C)NS(=O)(=O)c2ccc(NC(C)=O)cc2)cc1` (stereo not drawn), the cytotoxicity was -20%.

Take `COCCNC(=O)c1c(N)n(-c2cccc(C)c2)c2nc3ccccc3nc12`: the cytotoxicity is 9.2%.

Take `Cc1csc(C(C#N)C(=O)c2ccncc2)n1` (stereo not drawn): the cytotoxicity was -11%.

Turning to `Cc1onc(-c2ccccc2Cl)c1C(=O)NCc1nc(-c2ccccc2)no1`, the cytotoxicity is -4.2%.

On to `CCOC(=O)c1ccc(NC(=O)Cn2nnc3ccccc32)cc1`, for which the cytotoxicity is 3.7%.

On to `O=C1CC(N2CCOCC2)C(=O)N1c1ccc2c(c1)OCO2` (stereo not drawn), for which the cytotoxicity is -4.6%.

Take `Cn1cc(/C=N/n2cnc3sc4c(c3c2=O)CCCC4)c2ccccc21`: the cytotoxicity was 21.2%.

Turning to `O=C(NCCc1ccccc1)C1CCCN1C(=O)Nc1ccc(F)cc1` (stereo not drawn), the cytotoxicity was -11.3%.

Regarding `CCC(C)OC(=O)c1[nH]c2c(c1C)C(=O)CC(c1ccc(N(C)C)cc1)C2` (stereo not drawn), the cytotoxicity is 11.5%.

Turning to `Cc1cc(-c2csc(N)n2)c(C)n1CCc1ccccc1`, the cytotoxicity is 78.3% (active).

Take `COc1cccc(C(=O)N2CCN(c3ncccn3)CC2)c1`: the cytotoxicity was 1.5%.

On to `CCNC(=O)c1cc2c(=O)n3cccc(C)c3nc2n(CCc2ccccc2)c1=N`, for which the cytotoxicity is 61.3% (active).

Turning to `O=C(NCC1CCCO1)C1CCCN(S(=O)(=O)c2cccc3nsnc23)C1` (stereo not drawn), the cytotoxicity was -15%.

Consider `CCOc1ccc(C2C=C(c3ccc(C)cc3)Nc3nnnn32)cc1` (stereo not drawn), for which the cytotoxicity was -0.9%.

As to `Cc1cc(NC(=O)CCc2ccc(C)o2)no1`, the cytotoxicity was -11.8%.

Consider `CCOC(=O)Cn1nnnc1C(CC)N(Cc1cccs1)Cc1cc2cc(C)ccc2[nH]c1=O` (stereo not drawn), for which the cytotoxicity is 7.5%.

As for `CCCCS(=O)CC(COCc1ccccc1)OC(=O)CSc1nc(C)cc(C)n1` (stereo not drawn), the cytotoxicity was 8.8%.
